Shown are actives, neighbours in structure and some others; about 3.6% of the full set was active somewhere.
Bead autofluor – counter-screen for toxin protease inhibitors: compound fluorescence; fluorescence intensity (test concentration not listed); actives 3.1% (n = 360,000); compound autofluorescence counterscreen, microsphere flow cytometry; hits give high values; in the data active = fluorescence intensity above about 16000; inconclusive = no clear call, values can overlap the other calls
BoNT-F LC inh – inhibitors of Botulinum neurotoxin F light chain protease; actives 0.22% (n = 360,000); inhibition, % at 10 µM; Multiplex microsphere protease cleavage assay, flow cytometry; AID 588497; in the data active = inhibition above about 35%, passing the limit was not always enough; inconclusive = no clear call, values can overlap the other calls
MazEF act – activators of E. coli MazEF toxin-antitoxin RNase; P0AE70; FAM/BHQ RNA-DNA oligo cleavage fluorescence, 5 h; activation, % at 20 µM; actives 0.32% (n = 350,000); in the data active = activation above about 50%
BoNT A protease – inhibitors of Botulinum neurotoxin A light chain protease | actives 0.17% (n = 360,000) | multiplex microsphere protease substrate cleavage, flow cytometry | AID 588499 | inhibition, % at 10 µM
Anthrax LF prot – anthrax lethal factor protease inhibition | actives 0.12% (n = 360,000) | AID 588501 | P15917 | inhibition, % at 10 µM | multiplex microsphere protease cleavage assay, LF
Target sequence (P15917 whole entry, looked up): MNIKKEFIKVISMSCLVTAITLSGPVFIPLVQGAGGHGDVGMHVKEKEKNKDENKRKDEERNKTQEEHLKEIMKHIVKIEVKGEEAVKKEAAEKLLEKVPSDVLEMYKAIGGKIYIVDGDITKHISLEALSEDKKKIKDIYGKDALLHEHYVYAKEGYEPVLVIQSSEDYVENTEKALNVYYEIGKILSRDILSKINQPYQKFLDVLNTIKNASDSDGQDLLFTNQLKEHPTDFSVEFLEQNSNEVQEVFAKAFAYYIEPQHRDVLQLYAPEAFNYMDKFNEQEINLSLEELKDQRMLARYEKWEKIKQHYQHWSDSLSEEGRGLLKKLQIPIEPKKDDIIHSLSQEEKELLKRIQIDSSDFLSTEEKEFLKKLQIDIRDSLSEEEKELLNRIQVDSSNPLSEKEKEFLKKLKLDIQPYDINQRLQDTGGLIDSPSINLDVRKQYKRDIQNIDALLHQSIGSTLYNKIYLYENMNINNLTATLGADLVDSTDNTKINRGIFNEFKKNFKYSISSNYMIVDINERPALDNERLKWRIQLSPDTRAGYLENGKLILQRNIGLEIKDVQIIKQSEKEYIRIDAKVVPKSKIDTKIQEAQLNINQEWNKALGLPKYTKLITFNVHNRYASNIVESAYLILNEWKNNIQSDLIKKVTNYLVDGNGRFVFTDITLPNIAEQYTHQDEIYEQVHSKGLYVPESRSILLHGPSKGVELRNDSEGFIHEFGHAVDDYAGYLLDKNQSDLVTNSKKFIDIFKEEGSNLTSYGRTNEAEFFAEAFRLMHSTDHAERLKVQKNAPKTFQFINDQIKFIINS
Large screens that a line does not name were inactive. Cut-off read from the data, not from the text of the source, unless noted: active = inhibition above about 30%; inconclusive = no clear call, values can overlap the other calls; inactive = below that.

COc1ccc(NS(=O)(=O)c2cc(NC(=O)c3ccc(=O)[nH]n3)ccc2C)cc1	none
CSc1ccccc1NC(=O)C(C)N(C)CC(=O)N1CCN(Cc2ccccc2)CC1 (stereo not given)	Bead autofluor inconclusive, BoNT-F LC inh inconclusive
Clc1ncnc2[nH]ccc12	none
CC1CC(C)CN(C(=O)CSc2nnc3ccccn23)C1 (stereo not given)	none
CC(=O)Cc1nsc(NC(=O)c2ccc(-c3ccc(Cl)cc3Cl)o2)n1	Bead autofluor 20376
CCN(CC)c1ccc(/C=C(/C#N)c2nc3ccc(C)cc3[nH]2)c(OC(C)C)c1	Bead autofluor 27707, BoNT-F LC inh 64
CCOC(=O)c1cnn(CCOC(=O)Cc2cccs2)c1NC(=O)Cc1cccs1	Bead autofluor 22856
C=CCSc1nnc(-c2ccc(Cl)cc2Cl)o1	Bead autofluor 17125
O=C(Nc1ccc(F)cc1)N1CCCCCC1	none
CCCn1c(-c2cccnc2Cl)nc2cc(Cl)c(Cl)cc21	Bead autofluor 21449
CCOC(=O)CNC(=O)Cn1cnc2c(nnn2-c2cccc(Cl)c2)c1=O	Bead autofluor 23372
CN(C(=O)COc1ccccc1)c1ccc([N+](=O)[O-])cc1	none
CCCCOC(=S)NC(=O)c1sc2ccccc2c1Cl	Bead autofluor 23574
O=C(NCC(F)(F)F)c1ccc2sc([C@H]3C[C@H](O)[C@@H](CO)O3)nc2c1	none (no result: MazEF act)
CC1=C(C(=O)N(C)C)CC(CC(=O)NCCc2ccccn2)C(=O)N1Cc1ccccc1 (stereo not given)	none
O=C(/C=C/c1ccccc1Cl)NCc1ccccc1	Bead autofluor 20859
O=C(c1cc(F)c(F)cc1Cl)N1CCN(CCc2ccccc2)CC1	none
COc1ccccc1-c1cc(C(=O)Nc2ccc(F)cc2F)no1	Bead autofluor 20081
COC(=O)C1=C(C)NC2=C(C(=O)CC(C)(C)C2)C1c1cccc(C)n1 (stereo not given)	Bead autofluor 23176
CCOc1cc(CNCC2CCCN2CC)cc(Cl)c1OC (stereo not given)	none
CCCCn1c(O)c(C(C)=Nc2ccc(OCC)cc2)c(=O)[nH]c1=O	none
Cc1cc(C)nc(NS(=O)(=O)c2ccc(Br)s2)c1	none
CC(=O)n1c(C=Nc2ccc(Cl)cc2)c(O)c2ccccc21	MazEF act active
O=C(CNS(=O)(=O)c1ccc(Br)cc1)N1CCOCC1	Bead autofluor 22354
COc1ccc(OC)c(S(=O)(=O)NC2CCCCC2)c1	Bead autofluor 22696
Cc1ccc(S(=O)(=O)N2CCCC(C(=O)NCCC3=CCCCC3)C2)cc1 (stereo not given)	Bead autofluor 21132
Cc1ccc([C@H]2C[C@@H](n3cc(COC(=O)c4ccccc4)nn3)[C@H](O)CN2C(=O)c2cccs2)cc1	none
CN1CC(c2ccccc2Cl)C2(COc3ccccc3C2=O)C12C(=O)Nc1ccccc12 (stereo not given)	Bead autofluor 20126
Nc1c(C(=O)NCc2ccco2)c2nc3ccccc3nc2n1CCN1CCOCC1	Bead autofluor 21216
O=C(Cc1cccs1)N1CCN(c2ccc(F)cc2)CC1	none
COc1ccc(CC(=O)NNC2=Nc3cccc4cccc2c34)cc1	BoNT-F LC inh inconclusive
S=C(NN=C(c1ccccc1)c1ccccn1)N(Cc1ccccn1)Cc1ccccn1	BoNT-F LC inh 42, BoNT A protease 51, Anthrax LF prot 43
OCCNc1ncnc2c1ncn2[C@H]1CN(Cc2ccco2)C[C@@H](CO)O1	none (no result: MazEF act)
COc1cccc(NC(=O)CN2CCC(NC(=O)c3ccccc3C)CC2)c1	none
COc1ccc(CNc2nc3ccccc3n2CCN2CCCCC2)c(OC)c1	none
CN(C(=O)COC(=O)c1c2c(nc3ccccc13)CCCC2)c1c(N)n(Cc2ccccc2)c(=O)[nH]c1=O	none
CCn1c(Cc2ccccc2)nnc1SCC(=O)Nc1ccc(C)cc1	none
COc1ccc(Oc2c(C(F)(F)F)oc3cc(OCC(=O)O)ccc3c2=O)cc1	none
COc1ccccc1N1CCN(C(=O)Cc2cccs2)CC1	Bead autofluor 22449, BoNT A protease inconclusive
O=C1NC(=O)/C(=C/c2ccc(-c3cccc([N+](=O)[O-])c3)o2)S1	none (no result: Bead autofluor, BoNT-F LC inh, BoNT A protease, Anthrax LF prot)
C[C@H](NC(=O)c1ccc(Cl)c(S(=O)(=O)N2CCOCC2)c1)c1nc2ccccc2[nH]1	none
CC(=O)c1cccc(NC(=O)Nc2ccc(C(=O)N3CCCC3)cc2)c1	Bead autofluor 22040
CC(C)Sc1nc(-c2cccs2)nc2cc(Cl)ccc12	none (no result: MazEF act)
O=C(/C=C/c1ccccc1[N+](=O)[O-])NCc1ccc(Cl)cc1	none
O=C(CC[C@H]1O[C@@H](n2ccc(=O)[nH]c2=O)[C@H](O)[C@@H]1O)NC1CCN(Cc2ccccc2)C1 (stereo not given in full)	none (no result: MazEF act)
Cc1ccc(NC(=O)Cn2c(=O)oc3ccccc32)cc1C	none

High-throughput results: PubChem BioAssay, several laboratories
